Laboratory results as given in PubChem BioAssay (Tox21).
Values joined by “and” are separate entries in the source; they are usually repeats but may differ in a detail not shown here. Equal entries are not always repeated. Results filed as inconclusive are left out. A call without a number means that no potency is given here. The source holds several records for some structures; these can differ, active in one and inactive in another. Active and inactive are the calls of the source. Unless noted, the call rests on the fitted dose curve; in most records, active means well fitted curve in the direction sought with a large enough effect in the repeat runs; inconclusive means weak or mixed curves; inactive means no such curve, though single readings can be large; an effect the other way counts as inactive or inconclusive.

How the values were obtained:
[1] = qHTS assay to identify aromatase inhibitors - cell viability counter screen (AID 743084);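 further: cells stimulated with testosterone during compound exposure; nearly all actives have a fitted effect of over 55% in size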; further: potency means the concentration at half of the fitted maximal effect
[2] = biological target: Aryl hydrocarbon receptor (Homo sapiens) (UniProt P35869); experiment: qHTS assay to identify small molecule that activate the aryl hydrocarbon receptor (AhR) signaling pathway (AID 743085);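 further: HG2L7.5c1 human HepG2 liver cells with stably integrated DRE-driven firefly reporter; series mostly up to about 70 µM; nearly all actives have a fitted effect of over 15% in size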
Summary of the method: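 24 h compound exposure, 37C, HepG2-derived HG2L7.5c1 cells with DRE-responsive luciferase. Readouts: fluorescence viability, then luminescence at room temperature after 30 min.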

[3] = qHTS assay to identify small molecule that activate the aryl hydrocarbon receptor (AhR) signaling pathway - cell viability counter screen (AID 743086);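 further: HepG2 liver cells carrying the AhR DRE luciferase reporter; series mostly up to about 70 µM; nearly all actives have a fitted effect of over 45% in size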
Summary of the method: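 HepG2-AhR-luc (HG2L7.5c1) cells, 4000/well, were preincubated 5 h at 37C, exposed to compound in qHTS format for 24 hr at 37C, then given CellTiter-Fluor for 30 min; viability was read as fluorescence in the reporter wells.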

[4] = biological target: Peroxisome proliferator-activated receptor gamma (Homo sapiens) (UniProt P37231); experiment: qHTS assay to identify small molecule agonists of the peroxisome proliferator-activated receptor gamma (PPARg) signaling pathway (AID 743094; active means well fitted activation curve with a large enough effect in the signal ratio in the repeat runs, not every such curve was filed as active; the % refers to the signal ratio)
Summary of the method: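 Fluorescence-based beta-lactamase readout in HEK293H PPARg UAS-bla cells after 17 h compound exposure (37C) and 1 h B/G FRET substrate incubation at room temperature.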

[5] = qHTS assay to identify small molecule antagonists of the peroxisome proliferator-activated receptor gamma (PPARg) signaling pathway - cell viability counter screen (AID 743194); further: nearly all actives have a fitted effect of over 55% in size; further: potency means the concentration at half of the fitted maximal effect
Summary of the method: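 PPARg-UAS-bla HEK293H cells were plated, rested 5 h at 37 C, then treated with compounds plus rosiglitazone (50 nM final) for 17 h at 37 C; viability was then read by CellTiter-Glo luminescence after 30 min at room temperature.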

[6] = qHTS assay for small molecule agonists of the antioxidant response element (ARE) signaling pathway (AID 743202; active means well fitted activation curve with a large enough effect in the signal ratio in the repeat runs, not every such curve was filed as active; the % refers to the signal ratio; further: potency means the concentration at half of the fitted maximal effect)
Summary of the method: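 Steps: seed ARE-bla HepG2 cells (2,000/well); incubate 5 h at 37 C; add compounds by pin tool; incubate 16 h at 37 C; add FRET substrate; read fluorescence after 2 h at RT.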

[7] = qHTS assay for small molecule agonists of the antioxidant response element (ARE) signaling pathway - cell viability counter screen (AID 743203; calls by dose curve; further: nearly all actives have a fitted effect of over 55% in size; further: potency means the concentration at half of the fitted maximal effect)
Summary of the method: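 Parallel cytotoxicity read-out for the ARE-bla screen: HepG2 reporter cells, 16 hrs with compounds, then CellTiter-Glo luminescence.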

[8] = qHTS assay for small molecule activators of the heat shock response signaling pathway - cell viability counter screen (AID 743209); further: nearly all actives have a fitted effect of over 50% in size; further: potency means the concentration at half of the fitted maximal effect
Summary of the method: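 To flag cytotoxic compounds, HSE-bla HeLa cells plated at 1500 cells/well were dosed for 5 h at 37 C, followed by the reporter FRET read and then CellTiter-Glo, with luminescence recorded 30 min after reagent addition.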

[9] = qHTS assay for small molecule activators of the heat shock response signaling pathway (AID 743210; active means well fitted activation curve with a large enough effect in the signal ratio in the repeat runs, with a control signal flat, not every such curve was filed as active; the % refers to the signal ratio;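 further: HeLa cells with beta-lactamase reporter driven by heat shock elements; series mostly up to about 63 µM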)
Summary of the method: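 Activation of heat shock element-controlled beta-lactamase expression is measured in HeLa cells by LiveBLAzer FRET fluorescence, with compound exposure lasting 5 h at 37 C and substrate loading 2.5 h at room temperature.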

Chain of Peroxisome proliferator-activated receptor gamma (Homo sapiens) (P37231 whole entry, looked up): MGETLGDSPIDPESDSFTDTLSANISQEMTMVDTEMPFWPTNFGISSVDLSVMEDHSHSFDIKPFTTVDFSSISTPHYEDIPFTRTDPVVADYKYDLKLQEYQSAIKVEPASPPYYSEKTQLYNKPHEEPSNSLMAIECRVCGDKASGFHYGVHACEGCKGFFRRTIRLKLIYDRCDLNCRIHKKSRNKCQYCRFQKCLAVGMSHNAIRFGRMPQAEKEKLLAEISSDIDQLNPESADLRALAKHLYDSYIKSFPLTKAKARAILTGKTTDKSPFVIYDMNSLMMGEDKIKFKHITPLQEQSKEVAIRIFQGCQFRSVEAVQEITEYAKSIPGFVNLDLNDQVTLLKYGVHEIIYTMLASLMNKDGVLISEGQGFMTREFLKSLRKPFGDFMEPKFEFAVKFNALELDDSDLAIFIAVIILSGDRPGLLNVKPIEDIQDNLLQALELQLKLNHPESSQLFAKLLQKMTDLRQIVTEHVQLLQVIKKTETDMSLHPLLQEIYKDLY
Chain of Aryl hydrocarbon receptor (Homo sapiens) (P35869 whole entry, looked up): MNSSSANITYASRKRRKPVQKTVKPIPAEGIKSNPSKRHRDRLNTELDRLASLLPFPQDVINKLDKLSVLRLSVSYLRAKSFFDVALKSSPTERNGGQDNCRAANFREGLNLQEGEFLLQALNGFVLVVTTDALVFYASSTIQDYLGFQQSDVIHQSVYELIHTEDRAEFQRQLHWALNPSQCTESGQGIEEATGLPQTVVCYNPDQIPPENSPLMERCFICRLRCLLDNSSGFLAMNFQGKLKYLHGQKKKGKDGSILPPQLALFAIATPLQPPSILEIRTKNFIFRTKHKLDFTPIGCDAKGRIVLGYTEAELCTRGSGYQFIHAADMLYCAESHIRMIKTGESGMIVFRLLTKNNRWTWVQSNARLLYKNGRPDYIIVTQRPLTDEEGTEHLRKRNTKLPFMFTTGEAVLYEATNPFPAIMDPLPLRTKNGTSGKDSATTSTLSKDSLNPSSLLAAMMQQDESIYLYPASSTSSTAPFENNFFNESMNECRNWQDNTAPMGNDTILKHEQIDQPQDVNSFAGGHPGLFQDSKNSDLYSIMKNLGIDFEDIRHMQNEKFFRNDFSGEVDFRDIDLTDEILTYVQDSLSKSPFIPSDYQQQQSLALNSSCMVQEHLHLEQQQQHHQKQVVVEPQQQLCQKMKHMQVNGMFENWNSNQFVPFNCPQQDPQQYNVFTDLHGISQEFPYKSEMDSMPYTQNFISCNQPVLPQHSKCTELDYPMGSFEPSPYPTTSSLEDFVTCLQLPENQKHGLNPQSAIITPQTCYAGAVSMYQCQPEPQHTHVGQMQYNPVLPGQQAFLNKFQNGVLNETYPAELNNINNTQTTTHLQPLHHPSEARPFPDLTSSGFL

Row | Compound | Potency [1] | Potency [2] | Potency [3] | Potency [4] | Potency [5] | Potency [6] | Potency [7] | Potency [8] | Potency [9]
1 | CCN1CCCC1CNC(=O)c1cc(S(=O)(=O)CC)c(N)cc1OC (stereo unspecified) | inactive | inactive | inactive | inactive | inactive | inactive | inactive | inactive | inactive
2 | CCn1cc(C(=O)O)c(=O)c2cc(F)c(N3CCNC(C)C3)c(F)c21 (stereo unspecified) | inactive | inactive | inactive | inactive | inactive | inactive |  | inactive | inactive
3 | CC(=O)Nc1ccc(C(=O)CCl)cc1 | 7.7 µM (active) | inactive | inactive | inactive | 13.8 µM (active) | 34.6 µM (active) | inactive and 19.3 µM (active) | inactive and 3.89 µM (active) | inactive
4 | CCN(CC)C(=O)Nc1ccc(OCC(O)CNC(C)(C)C)c(C(C)=O)c1 (stereo unspecified) | inactive | inactive | inactive | inactive | inactive | inactive | inactive | inactive | inactive
5 | CCC(C)(Oc1ccc(C2(c3ccc(OC(C)(CC)C(=O)O)cc3)CCCCC2)cc1)C(=O)O (stereo unspecified) | inactive | inactive | inactive | inactive | inactive | inactive | inactive | inactive | inactive
6 | CC(C)(O)CCC(C)(C)O | inactive | inactive | inactive | inactive | inactive | inactive | inactive | inactive | inactive
7 | C=C(C)C(=O)O | inactive | inactive | inactive | inactive | inactive | inactive | inactive | inactive | inactive
8 | CCOc1ccccc1C(N)=O | inactive | inactive | inactive | inactive | inactive | inactive |  | inactive | inactive
9 | Cc1cc(C(C)(C)C)c(O)c(C(C)(C)C)c1 | inactive | inactive | inactive | inactive | inactive | inactive |  | inactive | inactive
10 | CC(=O)OCCOCCOCCOC(C)=O | inactive | inactive | inactive | inactive | inactive | inactive | inactive | inactive | inactive
11 | CCCNC(C)C(=O)Nc1ccccc1C (stereo unspecified) | inactive | inactive | inactive | inactive | inactive | inactive | inactive | inactive | inactive
